# Screens: PubChem, National Center for Advancing Translational Sciences (NCATS)
# The list is not random: actives were taken first. Their share in the collection is about 13%.
# Shiga inhibitor: blocks Shiga toxin action in Vero cells; Vero cells, Shiga toxin protein synthesis inhibition reporter; inhibition, % at 38.7 µM; 290,000 compounds, 9.2% hits; AID 2315; in the data active = inhibition mostly above about 28%, no sharp cut-off; inactive = mostly below about 43%; note: 0% is about no effect
# HCV inhibitor: blocks hepatitis C virus; Potency, µM (highest dose often 41.8 µM), for the others: top-dose activity change, negative = inhibition, actives largely listed as inhibitors; Huh7.5.1 HCVcc-Cre infection, luciferase reporter, 44 h; AID 651820; 340,000 compounds, 3.4% hits; active = well fitted inhibition curve with a large enough effect; inconclusive = small, poorly fitted or top-dose-only effect, or another doubt; inactive = no such curve, though single readings can be large or run the other way; note: potency is the fitted concentration of half-maximal effect; % is set by controls: 0 for no effect and ±100 for the full control effect
#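 Infectious HCVcc-Cre (~0.5 moi) was added to cells just after compound, with cells seeded 4 h earlier at 1,000 per well. Luciferase activity after 44 h culture reported infection; substrate was incubated 15 min at room temperature before reading.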
# Lassa entry inh: inhibitors of Lassa virus binding or cell entry; Lassa virus pseudotype entry inhibition, cell reporter; Potency, µM (doses to about 37.9 µM), inactives show at the top dose activity change, negative = inhibition, actives largely listed as inhibitors; 300,000 compounds, 1.2% hits; calls by dose curve; tested in HEK293 cells; note: potency is the fitted concentration of half-maximal effect; % is set by controls: 0 for no effect and ±100 for the full control effect; nearly all actives have a fitted effect of over 50% in size
# Cycloheximide cs: affects cycloheximide protein synthesis inhibition readout, counter-screen | cell reporter, cycloheximide protein synthesis inhibition counterscreen | max response, % | 300,000 compounds, 12% hits; in the data active = max response mostly above about 13%, no sharp cut-off; inactive = mostly below about 14%; note: read at 38.3 µM for the half of the compounds with a filed dose; 0% is about no effect
# MARV entry inh: blocks Marburg virus binding to or entry into cells | AID 540276 | 300,000 compounds, 1.8% hits | Marburg virus pseudotyped entry inhibition, cell reporter | Potency, µM (top dose mostly 37.8 µM), for inactives: at the highest dose activity change, negative = inhibition, actives largely listed as inhibitors; calls by dose curve; tested in HEK293 cells; note: potency is the fitted concentration of half-maximal effect; % is set by controls: 0 for no effect and ±100 for the full control effect
# FMDV antiviral: foot and mouth disease virus antiviral activity | Potency, µM (titrated, usually from 57.9 µM), without a hit: at the top dose activity change, negative = inhibition, actives largely listed as inhibitors | 410,000 compounds, 1.2% hits | AID 1159524 | FMDV antiviral cell-based qHTS; calls by dose curve; tested in HEK293T cells; note: read-out not given here; potency is the fitted concentration of half-maximal effect; % is set by controls: 0 for no effect and ±100 for the full control effect; nearly all actives have a fitted effect of over 45% in size
# * marks the source's active call; other numbers are inactive results; ? = inconclusive; . = not tested or not shown; ! = not active in a repeat; [ ] = another dose, or the depositor's remark.
SMILES,Shiga inhibitor,HCV inhibitor,Lassa entry inh,Cycloheximide cs,MARV entry inh,FMDV antiviral
COc1ccc(C(=O)CCc2nc3ccccc3s2)cc1,41*,4%,6%,50*,29%,0%
COc1ccc(Nc2cc(C(=O)N3CCc4ccccc4C3)c3ccccc3n2)c(OC)c1,17,10µM*,.,9,.,-13%
O=C(NCCc1ccc(F)cc1)c1coc(=O)c(Br)c1,32,7%,.,14,.,35µM*
O=C(NCCc1ccccc1)C(c1cccs1)N(C(=O)c1csnn1)C1CC1 (configuration not stated),-13,13%,6%,-4,0%,-8%
CN(C)N=Nc1nc2c([nH]1)c(=O)n(C)c(=O)n2C,21,-7%,2%,-1,12%[46.1 µM],1%
CCOP(=O)(c1ccc(N(C)C)cc1)C(O)c1ccccc1F (configuration not stated),-11,-13%,-22%[46.1 µM],-3,0%[46.1 µM],-14%
Cc1ccc(NC(=O)NC2=NN(c3ccccc3)C(=O)/C2=C2/CCCN2C)cc1,90*,17%,.,27*,.,19%
C=CCSc1nnc(-c2cc3c(s2)-c2ccccc2CC3)o1,52*,-32%,-9%,14*,7%[46.1 µM],13%
N#Cc1ccccc1Cn1cc(/C=C/[N+](=O)[O-])c2ccccc21,-21,?,23µM*,-11,?,14µM*
CCC1CSC(Nc2ccc(C(=O)/C=C/c3ccc(OC)c(OC)c3)cc2)=N1 (configuration not stated),28*,?,23µM*,14,?,25µM*
Cc1ccc2ccccc2c1C(O)c1ncc(-c2cccc(F)c2)[nH]1 (configuration not stated),.,.,.,.,.,26%
O=C(CCCO)NC1Cc2ccccc2C1,10,21%,12%,-2,17%[46.1 µM],3%
CCn1c(=NC(=O)c2ccco2)sc2cccc(F)c21,101*,?,.,34*,.,41%
COCc1nnc(NC(=O)c2cc3ccccc3o2)s1,58*,17%,?,18*,?,1%
O=C(CCNc1ccc(F)cc1)c1ccco1,90*,?,0%,52*,6%,19%
Cc1ccc(Oc2ccc(Cl)cc2NC(=O)c2cnccn2)cc1,19,4%,3%,5,-2%,?
N#CC1=C2SCC(O)(c3ccccc3)N2C(=O)CC1c1cccs1 (configuration not stated),-14,?,?,6,0.033µM*!,?
Cc1ccccc1OCc1nc(-c2ccc(-n3cccc3)cc2)no1,-7,-9%,.,-3,.,-6%
COc1ccc(SCC(c2ccccc2)N2CCN(CC(C)C)CCC2=O)cc1 (configuration not stated),-5,.,.,9,.,.
COc1ccc(CNCC(O)(c2ccccc2)c2ccc(F)cc2)cc1 (configuration not stated),24,8%,14%[46.1 µM],6,11µM*,-4%
Cc1ccc(-n2ncc3c2CC(C)(C)CC3NC(=O)CCn2cncn2)cc1 (configuration not stated),-13,11%,-15%,-1,2%,-22%
CCOCCCn1c(=N)c(C(=O)NC(C)c2ccccc2)cc2c(=O)n3cccc(C)c3nc21 (configuration not stated),.,.,-11%[46.1 µM],.,?,?
Cc1cc(N2C(=O)C(O)=C(C(=O)c3ccco3)C2c2cccc(O)c2)no1 (configuration not stated),-4,5%,.,2,.,-15%
Cc1nn(C)c(N)c1[N+](=O)[O-],34,28%,.,-3,.,3%
C=CCOc1ccc2c(c1)CCC1C2CCC2(C)C(O)C(O)CC12 (configuration not stated),.,-12%,15%,.,16%,49%
SMILES,Shiga inhibitor,HCV inhibitor,Lassa entry inh,Cycloheximide cs,MARV entry inh,FMDV antiviral
Cc1ccc(C(=O)CN2C(=O)C(C)Oc3ccccc32)cc1 (configuration not stated),39,?,.,33*,.,47%
O=C(Nc1ccc(F)cc1)c1ccc2c(=O)n3c(nc2c1)CCCCC3,52*,?,4%[46.1 µM],24*,.,-9%
COc1cc(C(=O)N/N=C/c2cn(Cc3ccccc3)c3ccccc23)ccc1O,24,-23%,?,14,12%,?
COc1ccc(/C=C/C(=O)c2c(C)cc(C)[nH]c2=O)c2ccccc12,-5,11µM*,?,-2,?,-25%
O=C(NC1CCCC1)C(c1ccncc1)N(C(=O)Cc1cccs1)c1cccc(F)c1 (configuration not stated),1,5%,-18%[46.1 µM],-6,5%[46.1 µM],-6%
COc1ccc(NC(=O)/C=C/c2ccc(OC)c(OC)c2)cn1,9,-21%,-8%,7,13%,?
CCc1ccc(CCC(=O)Nc2ncc(Cc3ccccc3Cl)s2)o1,13,?,?,6,?,-21%
O=C(C1CCCCC1)N1CCCc2ccccc21,31,4%,7%,22*,5%,-10%
C/C=C/c1ccc(OCCCNC2CCCC2)c(OC)c1,-8,0.89µM*,?,-7,?,0%
CN(Cc1ccccc1)C(=O)C(=O)c1ccccc1,.,.,.,.,.,33%
CC(C(=O)N1CCCc2ccccc21)N1CCN(c2ccccn2)CC1 (configuration not stated),-23,19%,.,10,.,?
COc1ccc(N=Cc2c(O)n(C)c(=O)n(C)c2=O)cc1,29,10%,.,25,.,32%
COC(=O)c1ccc2c(c1)NC1=C(C(=O)CC(C)(C)C1)C(c1ccncc1)N2 (configuration not stated),84*,16%,-15%,42*,?,61%
COc1cc(C2C(C#N)=C(N)Oc3c2ccc2ccccc32)ccc1OCC(=O)Nc1ccccc1C (configuration not stated),-2,8.9µM*,-17%,-1,?,-15%
CCOC(=O)C1CCN(C(=S)NC(=O)c2cccs2)CC1,47,12%,.,29*,6%[46.1 µM],19%
CCN(CC)c1ccc(C=NN2CCCCCC2)cc1,.,-16%,?,.,?,34%
Cc1ccc(S(=O)(=O)NNC(=O)CCC(=O)Nc2ccc(C)cc2C)cc1,-11,-2%,-6%,1,0%,11%
COCCNC(=S)Nc1ccc(Cl)c(Cl)c1,5,3%,1%,15*,13%,44%
CCN(CC)CCN(C(=O)c1ccc2c(c1)OCCO2)c1nc2cc3c(cc2s1)OCO3,-15,?,-5%,-4,?,-16%
Cc1nc2c(-c3ccc(F)cc3)cnn2c(N)c1-c1ccc(F)cc1,93*,?,-23%[46.1 µM],61*,5µM*,?
N#C/C(=N\Nc1cccc(F)c1)C(=N)N1CCCCCC1,41*,2%,-10%[46.1 µM],26*,?,-9%
O=C(Nc1ccc(SC(F)F)cc1)c1cc(-c2cccs2)on1,.,.,27%[46.1 µM],.,4%[46.1 µM],37%
O=C(Cc1ccc(Cl)c(Cl)c1)NC1CCCCCC1,79*,-9%,?,12*,17%[46.1 µM],27%
CCOCCCNC(=O)C(NC(=O)CC1NC(=O)NC1=O)c1ccc(Cl)cc1 (configuration not stated),11,23%,5%,-7,16%,-13%
O=c1c2cc3c(cc2nc2sc(Nc4ccccc4)nn12)OCO3,.,.,16%[46.1 µM],.,?,29%
CCOC(=O)c1oc2cc(O)c(CC)cc2c(=O)c1-c1cscn1,0,14%,-3%[46.1 µM],16,-1%[46.1 µM],18%
